Potency data for 18 compounds are collected here from PubChem BioAssay (NCATS).

Records with an inconclusive call do not appear. A call without a number means that no potency is given here. The source made the active and inactive calls. Calls follow the shape of the dose curve; as a rule, active = well fitted inhibition curve with a large enough effect; inconclusive = small, poorly fitted or top-dose-only effect; inactive = flat fitted curve, though single readings scatter.

This assay relates to Zika virus NS2B-NS3 protease. Briefly: Primary screen GU AMC qHTS for Zika virus inhibitors (AID 1347154). Also: nearly all actives have a fitted effect of over 70% in size. In outline: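 Fluorogenic AMC-substrate cleavage by noncovalent NS2B-NS3 protease complex (25 nM, pH 8.0 Tris buffer with Tween 20) followed for 15 minutes at room temperature (~20% conversion). Percent inhibition from ex340/em450 signal change, fitted by 4-parameter Hill equation.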

As to `C=C[C@@H]1CN2CCC1C[C@H]2[C@H](O)c1ccnc2ccc(OC)cc12` (stereo partly drawn), the Potency result is “inactive”.
Take `CCCNS(=O)(=O)Nc1ncnc(OCCOc2ncc(Br)cn2)c1-c1ccc(Br)cc1`: the Potency entry is “inactive”.
Take `CCOC(=O)[C@H](CCc1ccccc1)N[C@@H](C)C(=O)N1[C@@H](C(=O)O)C[C@H]2CCC[C@@H]21`: the Potency entry is “inactive”.
With `c1coc(CNc2ncnc3nc[nH]c23)c1`, the Potency entry is “inactive”.
The value for `CC(C)OC(=O)[C@H](C)N[P@](=O)(OC[C@H]1O[C@@H](n2ccc(=O)[nH]c2=O)[C@](C)(F)[C@H]1O)Oc1ccccc1` was “inactive”.
Turning to `COC1=C(OC)C(=O)C(CC=C(C)CCC=C(C)CCC=C(C)CCC=C(C)CCC=C(C)CCC=C(C)CCC=C(C)CCC=C(C)CCC=C(C)CCC=C(C)C)=C(C)C1=O`, the Potency result was “inactive”.
On to `CCCCCCCCCCCC(CC1OC(=O)C1CCCCCC)OC(=O)C(CC(C)C)NC=O` (stereo not drawn), for which the Potency entry is “inactive”.
The value for `CC[C@H](CC[C@@H](C)[C@H]1CC[C@H]2[C@@H]3CC=C4C[C@@H](O)CC[C@]4(C)[C@@H]3CC[C@]12C)C(C)C` was “inactive”; that for `C=CC[C@@H]1C=C(C)C[C@H](C)C[C@H](OC)[C@H]2O[C@@](O)(C(=O)C(=O)N3CCCC[C@H]3C(=O)O[C@H](C(C)=C[C@@H]3CC[C@H](O)[C@H](OC)C3)[C@@H](C)[C@@H](O)CC1=O)[C@@H](C)C[C@@H]2OC` was “inactive”.
As for `CCc1c(O)cc(O)c(C(=O)c2ccc(OCCN3CCOCC3)c(OC)c2)c1CC(=O)N(CCOC)CCOC`, the Potency entry was “inactive”.
Take `C[C@H](CCC(=O)O)[C@H]1CC[C@H]2[C@@H]3[C@H](O)C[C@@H]4C[C@H](O)CC[C@]4(C)[C@@H]3CC[C@]12C`: the Potency entry was “inactive”.
For the compound `CC(C)N(CC[C@H](c1ccccc1)c1cc(CO)ccc1O)C(C)C`, the Potency result is “inactive”.
As for `c1cc(CN2CCCNCCNCCCNCC2)ccc1CN1CCCNCCNCCCNCC1`, the Potency entry is “inactive”.
On to `O=C(O)C=Cc1ccc(Cn2ccnc2)cc1`, for which the Potency entry is “inactive”.
With `CC1(C)CC(O)CC(C)(C)N1[O]`, the Potency entry was “inactive”.
The value for `O=C1NC(O)CCN1[C@@H]1O[C@H](CO)[C@H](O)[C@H]1O` (stereo partly drawn) was “inactive”; that for `C[C@@H]1C(=O)O[C@H]2CC34[C@H]5C[C@@H](C(C)(C)C)C36[C@H](OC(=O)[C@@H]6O)O[C@@]4(C(=O)O5)[C@]21O` (stereo partly drawn) was “inactive”.
As for `CC(=O)N[C@H]1[C@@H]([C@H](O)[C@H](O)CO)OC(C(=O)O)=C[C@@H]1N=C(N)N`, the Potency result is “inactive”.
